Results: the supplement of paper PMC10849652
Targets with a hit are over-represented here; the source holds about 7,900 in all. About 0.6% of all pairs of compound and target were hits. A number with no mark means an inactive call.

Sequence of UniProt O15162 (O15162 whole entry, looked up): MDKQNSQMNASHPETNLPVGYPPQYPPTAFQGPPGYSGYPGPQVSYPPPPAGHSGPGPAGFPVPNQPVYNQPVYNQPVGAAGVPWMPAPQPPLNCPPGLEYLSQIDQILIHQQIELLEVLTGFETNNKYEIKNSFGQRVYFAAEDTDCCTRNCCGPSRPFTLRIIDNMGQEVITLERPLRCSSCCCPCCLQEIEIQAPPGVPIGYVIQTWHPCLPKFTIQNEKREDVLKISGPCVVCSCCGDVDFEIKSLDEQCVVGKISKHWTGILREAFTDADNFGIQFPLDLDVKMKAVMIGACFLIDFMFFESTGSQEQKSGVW
Sequence of UniProt O75400 (O75400 whole entry, looked up): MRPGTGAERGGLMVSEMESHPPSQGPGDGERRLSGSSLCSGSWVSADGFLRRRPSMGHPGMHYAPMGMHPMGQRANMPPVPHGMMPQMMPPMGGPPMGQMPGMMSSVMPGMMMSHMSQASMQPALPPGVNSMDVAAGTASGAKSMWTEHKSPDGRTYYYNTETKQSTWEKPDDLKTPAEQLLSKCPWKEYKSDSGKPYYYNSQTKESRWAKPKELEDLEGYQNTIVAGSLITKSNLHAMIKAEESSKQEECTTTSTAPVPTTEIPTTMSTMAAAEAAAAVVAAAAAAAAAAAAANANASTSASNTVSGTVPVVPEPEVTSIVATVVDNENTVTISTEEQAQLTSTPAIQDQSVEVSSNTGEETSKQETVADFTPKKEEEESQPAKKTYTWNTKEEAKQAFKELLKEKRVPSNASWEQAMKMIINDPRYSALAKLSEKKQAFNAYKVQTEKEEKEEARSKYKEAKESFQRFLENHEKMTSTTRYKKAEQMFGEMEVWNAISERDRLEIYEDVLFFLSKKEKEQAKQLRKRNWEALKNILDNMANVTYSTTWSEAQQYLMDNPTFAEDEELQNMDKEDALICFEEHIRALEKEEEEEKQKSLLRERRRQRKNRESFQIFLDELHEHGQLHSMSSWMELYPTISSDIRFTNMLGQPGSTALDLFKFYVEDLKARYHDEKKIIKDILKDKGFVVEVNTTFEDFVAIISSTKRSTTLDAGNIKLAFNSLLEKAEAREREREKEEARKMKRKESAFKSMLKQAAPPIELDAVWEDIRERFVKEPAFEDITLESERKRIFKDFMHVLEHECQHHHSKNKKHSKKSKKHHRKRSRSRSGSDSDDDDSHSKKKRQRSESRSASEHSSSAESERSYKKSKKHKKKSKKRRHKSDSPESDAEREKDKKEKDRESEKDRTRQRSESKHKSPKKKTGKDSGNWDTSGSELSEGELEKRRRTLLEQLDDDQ
Sequence of UniProt Q8WUM4 (Q8WUM4 whole entry, looked up): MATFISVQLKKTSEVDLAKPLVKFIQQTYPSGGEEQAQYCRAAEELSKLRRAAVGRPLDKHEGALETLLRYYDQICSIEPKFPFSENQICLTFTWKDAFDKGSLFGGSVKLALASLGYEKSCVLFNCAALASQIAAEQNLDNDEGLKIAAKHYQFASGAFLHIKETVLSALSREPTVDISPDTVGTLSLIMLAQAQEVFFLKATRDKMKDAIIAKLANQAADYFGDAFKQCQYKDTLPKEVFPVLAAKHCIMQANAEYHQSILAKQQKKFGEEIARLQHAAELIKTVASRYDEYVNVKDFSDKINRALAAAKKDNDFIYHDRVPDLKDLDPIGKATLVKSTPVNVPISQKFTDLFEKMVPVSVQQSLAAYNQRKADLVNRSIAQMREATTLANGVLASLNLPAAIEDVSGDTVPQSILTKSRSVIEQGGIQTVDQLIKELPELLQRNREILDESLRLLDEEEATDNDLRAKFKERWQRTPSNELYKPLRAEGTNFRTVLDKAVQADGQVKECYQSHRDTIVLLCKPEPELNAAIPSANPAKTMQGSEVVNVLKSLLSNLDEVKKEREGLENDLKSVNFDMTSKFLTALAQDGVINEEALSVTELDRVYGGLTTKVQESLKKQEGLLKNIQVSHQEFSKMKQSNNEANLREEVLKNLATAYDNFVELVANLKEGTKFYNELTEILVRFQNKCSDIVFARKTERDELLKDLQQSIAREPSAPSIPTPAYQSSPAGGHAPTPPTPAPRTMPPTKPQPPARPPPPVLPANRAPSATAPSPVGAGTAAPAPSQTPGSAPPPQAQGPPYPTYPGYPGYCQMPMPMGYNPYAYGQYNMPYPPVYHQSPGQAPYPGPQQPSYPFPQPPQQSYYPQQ
Sequence of UniProt Q00577 (Q00577 whole entry, looked up): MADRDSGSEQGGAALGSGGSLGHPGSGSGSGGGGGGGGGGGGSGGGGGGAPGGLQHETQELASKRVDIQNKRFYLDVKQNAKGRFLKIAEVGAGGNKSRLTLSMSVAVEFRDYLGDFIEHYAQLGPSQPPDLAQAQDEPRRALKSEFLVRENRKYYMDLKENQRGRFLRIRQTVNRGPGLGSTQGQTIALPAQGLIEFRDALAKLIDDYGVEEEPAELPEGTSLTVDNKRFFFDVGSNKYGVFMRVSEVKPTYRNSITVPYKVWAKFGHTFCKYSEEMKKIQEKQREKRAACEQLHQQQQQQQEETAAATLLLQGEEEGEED
Sequence of UniProt O00408 (O00408 whole entry, looked up): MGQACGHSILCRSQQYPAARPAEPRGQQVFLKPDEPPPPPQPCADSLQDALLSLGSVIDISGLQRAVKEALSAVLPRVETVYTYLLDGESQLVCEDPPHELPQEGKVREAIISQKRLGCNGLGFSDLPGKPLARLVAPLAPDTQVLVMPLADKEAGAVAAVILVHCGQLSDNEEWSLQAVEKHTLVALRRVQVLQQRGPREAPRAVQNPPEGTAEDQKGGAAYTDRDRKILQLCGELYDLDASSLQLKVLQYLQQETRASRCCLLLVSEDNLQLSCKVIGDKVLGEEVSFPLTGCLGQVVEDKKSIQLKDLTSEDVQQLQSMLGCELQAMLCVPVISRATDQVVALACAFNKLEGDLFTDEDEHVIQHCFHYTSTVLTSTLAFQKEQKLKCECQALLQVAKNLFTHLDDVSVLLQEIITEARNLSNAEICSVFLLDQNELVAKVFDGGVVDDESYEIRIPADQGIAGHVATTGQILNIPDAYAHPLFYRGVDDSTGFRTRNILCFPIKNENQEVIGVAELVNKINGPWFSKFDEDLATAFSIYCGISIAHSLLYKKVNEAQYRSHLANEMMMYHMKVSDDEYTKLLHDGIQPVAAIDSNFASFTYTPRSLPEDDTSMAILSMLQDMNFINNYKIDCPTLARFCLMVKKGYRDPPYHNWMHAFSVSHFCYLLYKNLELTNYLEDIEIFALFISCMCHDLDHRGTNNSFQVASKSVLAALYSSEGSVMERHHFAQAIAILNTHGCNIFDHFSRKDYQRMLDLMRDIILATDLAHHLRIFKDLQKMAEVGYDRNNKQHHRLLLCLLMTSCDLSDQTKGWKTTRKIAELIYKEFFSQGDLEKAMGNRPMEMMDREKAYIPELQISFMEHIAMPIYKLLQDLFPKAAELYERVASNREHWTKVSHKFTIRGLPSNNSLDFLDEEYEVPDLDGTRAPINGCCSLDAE
Sequence of UniProt Q9BRX2 (Q9BRX2 whole entry, looked up): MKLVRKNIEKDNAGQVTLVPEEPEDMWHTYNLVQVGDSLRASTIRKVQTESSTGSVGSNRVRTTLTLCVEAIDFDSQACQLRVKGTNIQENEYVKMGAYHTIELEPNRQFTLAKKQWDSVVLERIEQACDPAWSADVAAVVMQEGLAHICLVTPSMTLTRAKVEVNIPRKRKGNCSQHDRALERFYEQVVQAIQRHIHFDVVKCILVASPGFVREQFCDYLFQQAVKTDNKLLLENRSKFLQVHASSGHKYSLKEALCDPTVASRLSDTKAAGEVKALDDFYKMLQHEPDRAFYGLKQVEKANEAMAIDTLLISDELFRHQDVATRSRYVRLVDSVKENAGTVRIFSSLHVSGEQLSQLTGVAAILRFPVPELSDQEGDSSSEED
Sequence of UniProt Q8TAP8 (Q8TAP8 whole entry, looked up): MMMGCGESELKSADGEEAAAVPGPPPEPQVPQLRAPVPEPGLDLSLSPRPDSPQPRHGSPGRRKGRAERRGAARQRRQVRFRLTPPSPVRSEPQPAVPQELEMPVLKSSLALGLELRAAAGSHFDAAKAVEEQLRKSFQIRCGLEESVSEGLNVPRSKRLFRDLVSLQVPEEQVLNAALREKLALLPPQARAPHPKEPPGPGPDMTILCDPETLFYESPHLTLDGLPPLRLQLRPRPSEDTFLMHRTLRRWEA
Sequence of UniProt P62195 (P62195 whole entry, looked up): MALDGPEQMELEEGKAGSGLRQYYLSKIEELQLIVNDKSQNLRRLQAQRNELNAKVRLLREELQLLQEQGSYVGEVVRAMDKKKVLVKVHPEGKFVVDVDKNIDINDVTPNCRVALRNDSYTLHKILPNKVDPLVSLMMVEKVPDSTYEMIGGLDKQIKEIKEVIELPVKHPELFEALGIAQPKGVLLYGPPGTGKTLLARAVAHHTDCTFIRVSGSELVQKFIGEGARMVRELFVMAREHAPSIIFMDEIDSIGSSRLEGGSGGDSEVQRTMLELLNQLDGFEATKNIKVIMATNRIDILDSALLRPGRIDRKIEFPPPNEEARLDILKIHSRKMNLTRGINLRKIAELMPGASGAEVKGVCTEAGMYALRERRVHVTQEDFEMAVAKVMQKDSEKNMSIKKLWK
Sequence of UniProt Q9Y2Y1 (Q9Y2Y1 whole entry, looked up): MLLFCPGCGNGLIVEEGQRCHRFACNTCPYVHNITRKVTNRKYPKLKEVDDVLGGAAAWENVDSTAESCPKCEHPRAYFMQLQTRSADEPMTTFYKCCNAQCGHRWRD
Sequence of UniProt Q92968 (Q92968 whole entry, looked up): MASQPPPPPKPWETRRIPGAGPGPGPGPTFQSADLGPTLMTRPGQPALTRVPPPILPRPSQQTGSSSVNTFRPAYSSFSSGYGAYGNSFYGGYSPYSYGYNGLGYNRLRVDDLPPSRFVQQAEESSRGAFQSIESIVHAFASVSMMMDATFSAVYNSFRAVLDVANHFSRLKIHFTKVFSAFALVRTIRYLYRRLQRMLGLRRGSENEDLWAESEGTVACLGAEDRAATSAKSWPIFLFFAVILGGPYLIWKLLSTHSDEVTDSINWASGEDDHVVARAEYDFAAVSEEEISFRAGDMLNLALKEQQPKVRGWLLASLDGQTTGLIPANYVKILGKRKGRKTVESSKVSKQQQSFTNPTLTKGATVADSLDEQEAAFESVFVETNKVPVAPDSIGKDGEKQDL

These targets were tested with Nc1ccccc1NC(=O)c1ccc(CNC(=O)OCc2cccnc2)cc1 [entinostat] (assay: log2 fold change, soluble protein after heating vs DMSO (PISA); higher = thermal stabilisation; K562 cells, 10 uM, 30 min; active = over 0.2 and 3.5 SD of the protein, either way, in both replicates (recomputed)).
Procedure, shortened: (§1)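 Quantification of soluble protein used TMTpro 16plex LC-MS/MS, with channel sums equalised. Samples were the supernatant after 21,000xg for 90 min of pooled aliquots from K562 cells (2×10^6 cells/mL) treated with 10 μM compound for 30 min, heated for 3 min over 48°C-58°C, and extracted in PBS with 0.5% NP-40 at 4°C. Values, from duplicates, describe thermal stability against control samples on a log2 fold-change scale.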
PDE2A (UniProt O00408) was tested, and the log2 fold change was -0.082.
For PSMC5 (UniProt P62195), the log2 fold change was -0.021.
Work on POMP (UniProt Q9Y244) yielded a log2 fold change of 0.05.
PELO (UniProt Q9BRX2) showed a log2 fold change of 0.058.
POLR2A (UniProt P24928) gave a log2 fold change of 0.049.
For PHAX (UniProt Q9H814), the log2 fold change was -0.022.
PRPF31 (UniProt Q8WWY3) showed a log2 fold change of 0.071.
For PKM isoform 2 (UniProt P14618), the log2 fold change was 0.05.
PSMD11 (UniProt O00231) was tested, and the log2 fold change was -0.012.
For PURA (UniProt Q00577), the log2 fold change was -0.085.
PPIL4 (UniProt Q8WUA2) was tested, and the log2 fold change was 0.011.
Work on POLR2K (UniProt P53803) yielded a log2 fold change of -0.01.
Target PIK3C3 (UniProt Q8NEB9) has a log2 fold change of -0.03.
PRIM2 (UniProt P49643) was tested, and the log2 fold change was 0.058.
PARG (UniProt Q86W56) was tested, and the log2 fold change was 0.12.
PTP4A1 (UniProt Q93096) was tested, and the log2 fold change was 0.039.
In the case of PPP1R14A (UniProt Q96A00), the log2 fold change is reported as 0.
POLR3K (UniProt Q9Y2Y1) showed a log2 fold change of 0.009.
PARL (UniProt Q9H300) gave a log2 fold change of 0.023.
Work on QRSL1 (UniProt Q9H0R6) yielded a log2 fold change of 0.006.
For PRPF40A (UniProt O75400), the log2 fold change was 0.114.
Work on PLA2G15 (UniProt Q8NCC3) yielded a log2 fold change of 0.056.
PATL1 (UniProt Q86TB9) showed a log2 fold change of 0.052.
Target PDCD6IP (UniProt Q8WUM4) has a log2 fold change of 0.149.
In the case of PRKACA (UniProt P17612), the log2 fold change is reported as -0.019.
Work on PEX13 (UniProt Q92968) yielded a log2 fold change of -0.051.
In the case of PPP1R35 (UniProt Q8TAP8), the log2 fold change is reported as -0.06.
Work on PIGT (UniProt Q969N2) yielded a log2 fold change of 0.018.
PDS5B (UniProt Q9NTI5) was tested, and the log2 fold change was -0.036.
Work on PRKAR1A (UniProt P10644) yielded a log2 fold change of -0.068.
Work on PGM3 isoform 4 (UniProt O95394) yielded a log2 fold change of 0.015.
PLK1 (UniProt P53350) was tested, and the log2 fold change was -0.005.
Work on PI4K2A (UniProt Q9BTU6) yielded a log2 fold change of -0.013.
Target PLSCR1 (UniProt O15162) has a log2 fold change of -0.212.
In the case of POLD3 (UniProt Q15054), the log2 fold change is reported as 0.134.
In the case of PPP1CA (UniProt P62136), the log2 fold change is reported as -0.012.
Target PRKAB2 (UniProt O43741) has a log2 fold change of 0.186.

What follows are targets tested with O=C(CCCCCCC(=O)Nc1ccccc1)NO [vorinostat] in the same assay as above.
Procedure, shortened: as §1
In the case of PDE2A (UniProt O00408), the log2 fold change is reported as 0.118.
PSMC5 (UniProt P62195) gave a log2 fold change of -0.004.
POMP (UniProt Q9Y244) was tested, and the log2 fold change was -0.066.
Target PELO (UniProt Q9BRX2) has a log2 fold change of 0.064.
POLR2A (UniProt P24928) gave a log2 fold change of -0.067.
Work on PHAX (UniProt Q9H814) yielded a log2 fold change of -0.006.
PRPF31 (UniProt Q8WWY3) showed a log2 fold change of 0.182.
Work on PKM isoform 2 (UniProt P14618) yielded a log2 fold change of -0.195.
Work on PSMD11 (UniProt O00231) yielded a log2 fold change of 0.027.
PURA (UniProt Q00577) showed a log2 fold change of -0.079.
Target PPIL4 (UniProt Q8WUA2) has a log2 fold change of 0.016.
POLR2K (UniProt P53803) gave a log2 fold change of -0.156.
PIK3C3 (UniProt Q8NEB9) was tested, and the log2 fold change was -0.038.
For PRIM2 (UniProt P49643), the log2 fold change was 0.098.
With PARG (UniProt Q86W56) the log2 fold change was 0.157.
In the case of PTP4A1 (UniProt Q93096), the log2 fold change is reported as -0.029.
PPP1R14A (UniProt Q96A00) gave a log2 fold change of 0.105.
In the case of POLR3K (UniProt Q9Y2Y1), the log2 fold change is reported as -0.003.
With PARL (UniProt Q9H300) the log2 fold change was -0.07.
QRSL1 (UniProt Q9H0R6) was tested, and the log2 fold change was -0.063.
In the case of PRPF40A (UniProt O75400), the log2 fold change is reported as 0.048.
Target PLA2G15 (UniProt Q8NCC3) has a log2 fold change of 0.073.
PATL1 (UniProt Q86TB9) showed a log2 fold change of 0.106.
With PDCD6IP (UniProt Q8WUM4) the log2 fold change was 0.186.
With PRKACA (UniProt P17612) the log2 fold change was 0.02.
PEX13 (UniProt Q92968) was tested, and the log2 fold change was -0.195.
Target PPP1R35 (UniProt Q8TAP8) has a log2 fold change of -0.089.
In the case of PIGT (UniProt Q969N2), the log2 fold change is reported as 0.05.
Work on PDS5B (UniProt Q9NTI5) yielded a log2 fold change of -0.043.
For PRKAR1A (UniProt P10644), the log2 fold change was -0.16.
PGM3 isoform 4 (UniProt O95394) gave a log2 fold change of 0.061.
For PLK1 (UniProt P53350), the log2 fold change was 0.002.
PI4K2A (UniProt Q9BTU6) showed a log2 fold change of 0.039.
PLSCR1 (UniProt O15162) was tested, and the log2 fold change was -0.082.
POLD3 (UniProt Q15054) gave a log2 fold change of -0.008.
PPP1CA (UniProt P62136) showed a log2 fold change of -0.023.
With PRKAB2 (UniProt O43741) the log2 fold change was 0.099.
